Several values for one entry are separate records, joined by “and”; a condition that tells them apart may be missing. Equal values may be shown once. Records with an inconclusive call do not appear. Some compounds were tested as several samples or in several runs, with calls that do not always agree. Activity calls are given as the source filed them. Unless noted, the call rests on the fitted dose curve; in most records, active means well fitted curve in the direction sought with a large enough effect in the repeat runs; inconclusive means weak or mixed curves; inactive means no such curve, though single readings can be large; an effect the other way counts as inactive or inconclusive.

Assay [1] is described as follows: qHTS assay to identify small molecule antagonists of the glucocorticoid receptor (GR) signaling pathway - cell viability counter screen (AID 720693). Further: nearly all actives have a fitted effect of over 55% in size. For orientation: qHTS replaces the single test concentration by a dilution series.
Assay [2] in a line: qHTS assay for identifying genotoxic compounds that show differential cytotoxicity against isogenic chicken DT40 cell lines with known DNA damage response pathways - wild type cell line (AID 743012). Further: nearly all actives have a fitted effect of over 60% in size. Further: potency means the concentration at half of the fitted maximal effect. In short, it runs like this:
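Parental DNA repair-proficient DT40 cells, 300 per well, were pre-incubated ~0.5 h at 37 C/5% CO2, pin-dosed with compounds in DMSO, then incubated 40 h. Viability was read as CellTiter-Glo luminescence after 30 min at room temperature.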

Assay [3] can be described thus: qHTS assay for identifying genotoxic compounds that show differential cytotoxicity against isogenic chicken DT40 cell lines with known DNA damage response pathways - Rev3 mutant cell line (AID 743014). Further: nearly all actives have a fitted effect of over 55% in size. Further: potency means the concentration at half of the fitted maximal effect.
Assay [4] in a line: qHTS assay for identifying genotoxic compounds that show differential cytotoxicity against isogenic chicken DT40 cell lines with known DNA damage response pathways - Rad54/Ku70 mutant cell line (AID 743015). Further: nearly all actives have a fitted effect of over 60% in size. Further: potency means the concentration at half of the fitted maximal effect.
Assay [5] in a line: qHTS assay to identify small molecule antagonists of the androgen receptor (AR) signaling pathway - cell viability counter screen (AID 743033; further: nearly all actives have a fitted effect of over 45% in size).
Assay [6] has as its target Androgen receptor (Homo sapiens) (UniProt P10275). As to the kind of experiment: qHTS assay to identify small molecule antagonists of the androgen receptor (AR) signaling pathway (AID 743035; active means well fitted inhibition curve with a large enough effect in the signal ratio in the repeat runs, not every such curve was filed as active; the % refers to the signal ratio). In short, it runs like this:
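HEK293 cells stably carrying a UAS-driven beta-lactamase reporter (AR-UAS-bla GripTite) were plated for 4 h at 37C, then given compound and the agonist R1881 and incubated 16 h. Reporter activity was read by LiveBLAzer B/G FRET fluorescence after 2 h at room temperature.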

The target is the same in assay [7]. As to the kind of experiment: qHTS assay to identify small molecule agonists of the androgen receptor (AR) signaling pathway (AID 743036; active means well fitted activation curve with a large enough effect in the signal ratio in the repeat runs, with a control signal flat, not every such curve was filed as active; the % refers to the signal ratio). Summed up: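 Fluorescence from a beta-lactamase FRET substrate served as read-out in AR-UAS-bla GripTite HEK293 cells. Cells were treated with DMSO-dissolved compounds for 16 h at 37C, then with LiveBLAzer B/G substrate for 2 h at room temperature.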

The target is the same in assay [8]. As to the kind of experiment: qHTS assay to identify small molecule agonists of the androgen receptor (AR) signaling pathway using the MDA cell line (AID 743040; further: nearly all actives have a fitted effect of over 20% in size). Summed up:
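Cells plated, 5 h at 37C/0% CO2; compound or DMSO pinned; 16 h at 37C; ONE-Glo added; luminescence measured after 30 min at room temperature. Reporter line: MDA-kb2 with MMTV-luciferase responsive to AR and GR.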

A short description of assay [9]: qHTS assay to identify small molecule antagonists of the androgen receptor (AR) signaling pathway using the MDA cell line - cell viability counter screen (AID 743041; further: nearly all actives have a fitted effect of over 45% in size). In short, it runs like this: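 Cells were plated at 3,000 per well and left 5 h. Compounds in DMSO were then pinned in, followed by R1881. After 16 h at 37C, CellTiter-Fluor fluorescence gave viability.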

Assay [10] concerns the target Androgen receptor (Homo sapiens) (UniProt P10275). The assay is described as follows: qHTS assay to identify small molecule antagonists of the androgen receptor (AR) signaling pathway using the MDA cell line (AID 743042; further: nearly all actives have a fitted effect of over 55% in size). In short, it runs like this: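 Antagonist mode: compounds plus R1881 agonist added to MDA-kb2 AR-luc cells, incubated 16 h at 37C. Luciferase reporter luminescence quantified, with multiplexed CellTiter-Fluor readout for cell viability.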

Chain of Androgen receptor (Homo sapiens) (P10275 whole entry, looked up): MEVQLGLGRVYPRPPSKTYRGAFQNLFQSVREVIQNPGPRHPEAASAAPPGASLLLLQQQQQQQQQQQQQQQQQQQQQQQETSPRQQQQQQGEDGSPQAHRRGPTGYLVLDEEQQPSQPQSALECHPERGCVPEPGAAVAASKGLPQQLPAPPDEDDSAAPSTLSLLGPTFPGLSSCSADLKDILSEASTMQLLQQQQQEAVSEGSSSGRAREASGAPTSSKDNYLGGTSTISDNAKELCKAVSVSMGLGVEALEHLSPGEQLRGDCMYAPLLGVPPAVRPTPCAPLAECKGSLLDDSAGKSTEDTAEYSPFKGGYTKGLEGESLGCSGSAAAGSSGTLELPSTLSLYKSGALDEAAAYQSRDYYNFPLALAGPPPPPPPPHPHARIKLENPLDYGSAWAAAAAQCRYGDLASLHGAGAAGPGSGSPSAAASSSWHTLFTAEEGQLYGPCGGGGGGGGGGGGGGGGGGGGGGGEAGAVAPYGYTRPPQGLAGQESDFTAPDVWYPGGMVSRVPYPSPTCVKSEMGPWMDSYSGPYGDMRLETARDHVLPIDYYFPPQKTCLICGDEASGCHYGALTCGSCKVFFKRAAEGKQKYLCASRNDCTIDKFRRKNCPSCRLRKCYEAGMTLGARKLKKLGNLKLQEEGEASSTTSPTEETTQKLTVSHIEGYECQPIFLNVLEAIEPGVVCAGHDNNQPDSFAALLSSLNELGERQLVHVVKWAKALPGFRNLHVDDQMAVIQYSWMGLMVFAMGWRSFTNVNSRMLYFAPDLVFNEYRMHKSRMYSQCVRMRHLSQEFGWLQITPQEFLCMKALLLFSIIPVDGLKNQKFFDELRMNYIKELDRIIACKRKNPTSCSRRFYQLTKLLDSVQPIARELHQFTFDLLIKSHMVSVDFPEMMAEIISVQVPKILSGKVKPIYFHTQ

Regarding `O=C1NC(=O)c2ccccc21`, the Potency result in assay [1], in assay [2], in assay [3] and in [4] was “inactive” throughout. For the same compound, the outcome in [5] was inactive.

On to `O=C(O)c1cccnc1`, for which the Potency entry in assay [1], in [2], in assay [3] and in assay [4] was “inactive” throughout. Further, the call in assay [5] was inactive.

For `O=c1cc[nH]c(=S)[nH]1`, the Potency entry in [1], in [2], in assay [3] and in assay [4] was “inactive” in each case. Besides, in assay [5], the compound was classed as inactive.

As to `COc1ccc2[nH]cc(CCNC(C)=O)c2c1`, the Potency entry in assay [1], in assay [2], in [3] and in assay [4] was “inactive” in each case. The compound was classed as inactive in [5].

`CCCNC(=O)NS(=O)(=O)c1ccc(Cl)cc1`: the Potency result in assay [1], in assay [2], in [3] and in assay [4] was “inactive” throughout. For the same compound, the result in [5] was inactive.

Turning to `CCCC(CCC)C(=O)O`, the Potency entry in assay [1], in assay [2], in assay [3] and in [4] was “inactive” in each case. Also, the outcome in assay [5] was inactive.

With `COc1c2occc2cc2ccc(=O)oc12`, the Potency result in assay [1], in assay [2], in assay [3] and in assay [4] was “inactive” each time. The compound was classed as inactive in [5].

Regarding `CC(O)CO` (stereo not drawn), the Potency result in assay [1], in assay [2] and in assay [3] was “inactive” in each case. Moreover, the Potency entry in [4] was “inactive and 61.1 µM (active)”. For the same compound, the compound was called inactive in assay [5].

For the compound `CC1(C)[C@@H]2CC[C@@]1(C)C(=O)C2`, the Potency entry in assay [1] and in assay [2] was “inactive” each time. Also, the Potency in assay [3] was 4.73 µM (active) and inactive; in [4], 2.98 µM (active) and inactive. For the same compound, the compound was called inactive in assay [5].

In the case of `c1ccc2[nH]ccc2c1`, the Potency entry in assay [1], in [2], in assay [3], in assay [4], in assay [8] and in [9] was “inactive” each time. Besides, the compound was called inactive in assay [5], in assay [6], in [7] and in assay [10].

As to `O=C(O)c1[nH]n(-c2ccc(S(=O)(=O)O)cc2)c(=O)c1N=Nc1ccc(S(=O)(=O)O)cc1`, the Potency result in assay [1], in assay [2], in assay [3] and in assay [4] was “inactive” in each case. The compound was called inactive in [5].

Take `O=c1ccc2ccccc2o1`: the Potency result in [1], in assay [2], in assay [3] and in assay [4] was “inactive” in each case. In [5], the result was inactive.

Consider `C/C=C/c1ccc(OC)cc1`, for which the Potency entry in assay [1], in assay [2], in assay [3] and in assay [4] was “inactive” in each case. Further, the call in assay [5] was inactive.

Take `NNC(=O)c1ccncc1`: the Potency result in assay [1], in [2], in [3] and in [4] was “inactive” each time. Besides, in assay [5], the call was inactive.

With `CCCCC1C(=O)N(c2ccccc2)N(c2ccccc2)C1=O`, the Potency entry in [1], in [2], in assay [3] and in assay [4] was “inactive” throughout. The compound was classed as inactive in assay [5].

With `CCCCCCCCCCCCCCCC(=O)O`, the Potency entry in assay [1], in assay [3] and in assay [4] was “inactive” throughout. For the same compound, the Potency in assay [2] was 11.9 µM (active) and inactive. Also, the call in assay [5] was inactive.

As to `Cc1ccc(C)c(OCCCC(C)(C)C(=O)O)c1`, the Potency entry in assay [1], in [2], in [3], in assay [4], in [8] and in assay [9] was “inactive” throughout. In addition, the result in assay [5], in [6], in [7] and in assay [10] was inactive.

Turning to `CC(C)[C@@H]1CC[C@@H](C)C[C@H]1O`, the Potency entry in [1], in assay [2], in [3], in [4], in assay [8] and in assay [9] was “inactive” each time. For the same compound, the outcome in assay [5], in [6], in [7] and in [10] was inactive.

Regarding `CCCC(O)C(CC)CO` (stereo not drawn), the Potency result in [1], in [2], in assay [3] and in assay [4] was “inactive” each time. Moreover, the compound was called inactive in [5].

For `O=C(O)C(=O)O`, the Potency entry in assay [1], in assay [2], in assay [3] and in assay [4] was “inactive” each time. The call in assay [5] was inactive.

Take `O=C1CN(/N=C/c2ccc([N+](=O)[O-])o2)C(=O)N1`: the Potency entry in assay [1] is “inactive”. Further, the Potency in [2] is 60.9 µM (active); in assay [3] it was 54.3 µM (active) and 68.6 µM (active); in assay [4] it was 60.9 µM (active).

As for `O=C(O)c1cccc([N+](=O)[O-])c1`, the Potency entry in assay [1], in assay [2], in assay [3] and in [4] was “inactive” each time. The compound was classed as inactive in assay [5].

Turning to `O=S(=O)(O)c1ccc2cc(O)ccc2c1`, the Potency result in assay [1], in assay [2], in assay [3] and in assay [4] was “inactive” throughout. Besides, the result in [5] was inactive.

Consider `CC(=O)OCC(COC(C)=O)OC(C)=O`, for which the Potency result in [1], in assay [2], in assay [3] and in assay [4] was “inactive” in each case. In addition, the call in assay [5] was inactive.

`CCOc1ccc(NC(=O)CC(C)O)cc1` (stereo not drawn): the Potency result in assay [1], in assay [2], in [3] and in assay [4] was “inactive” throughout. Besides, the outcome in assay [5] was inactive.

On to `NC(=O)c1ccccc1O`, for which the Potency entry in assay [1], in assay [2], in [3] and in assay [4] was “inactive” each time. Besides, in assay [5], the compound was called inactive.

For the compound `O=C(O)CCCCCCCC(=O)O`, the Potency entry in assay [1], in assay [2], in assay [3] and in [4] was “inactive” each time. The outcome in assay [5] was inactive.

With `Cc1cc(=O)n(-c2ccccc2)n1C`, the Potency result in [1], in assay [2], in [3], in assay [4] and in [8] was “inactive” each time. Also, the result in assay [5], in [6], in [7] and in [10] was inactive.

For the compound `O=C(C1CCCCC1)N1CC(=O)N2CCc3ccccc3C2C1` (stereo not drawn), the Potency entry in assay [1], in assay [2], in [3] and in assay [4] was “inactive” throughout. Besides, the call in assay [5] was inactive.

With `O=C(c1ccccc1)C(O)c1ccccc1` (stereo not drawn), the Potency result in assay [1], in assay [2], in assay [3] and in assay [4] was “inactive” throughout. Moreover, the compound was classed as inactive in assay [5].

For the compound `Nc1ccc(O)c(C(=O)O)c1`, the Potency entry in [1], in assay [2], in [3] and in assay [4] was “inactive” in each case. Further, the outcome in assay [5] was inactive.

`NC(=O)c1cnccn1`: the Potency result in assay [1], in [2], in assay [3] and in assay [4] was “inactive” in each case. Besides, in [5], the call was inactive.

Values taken from PubChem BioAssay (Tox21).
